{
  "source": "PubChem BioAssay AID588350",
  "about": "(The Scripps Research Institute Molecular Screening Center, 2011)",
  "note": "Screen size: about 1,900 compounds; about 1,200 (63%) were called active. The set was probably picked from earlier hits. The list is a sample of the results. A number with no mark means an inactive call.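 How the source made its calls: active means mean activation above the mean of solvent-only control wells plus 3 SD (cut at about 22% in these data); inactive means the rest.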",
  "data": [
    {"assay": "frataxin GAA30 reporter activation – cell-based, luminescence, HEK293, lucGAA30, triplicate, counter-screen for GAA850 frataxin promoter activator project, confirmation (AID 588350);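 further: counterscreen of GAA850 promoter hits where activity marks nonselective or luminescence artifacts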", "settings": "HEK293 lucGAA30 FXN promoter luciferase, 24 h; at 6 µM; stronger effect = higher value; DMSO = 0%, 5 µM ipriflavone = 100%", "values": [
      {"smiles": "COc1cc(/C=N/Nc2nc3ccccc3s2)ccc1O", "activation": "124% (active)"},
      {"smiles": "Cc1ccc(-c2c3c(=O)n(C)c(=O)n(C)c3cn2-n2cnnc2)cc1", "activation": "-0.74%"},
      {"smiles": "Fc1ccccc1/C=N/Nc1cc(N2CCCCC2)ncn1", "activation": "118% (active)"},
      {"smiles": "CN(C)[C@@H]1C(=O)C(C(N)=O)=C(O)[C@@]2(O)C(=O)C3=C(O)c4c(O)ccc(Cl)c4[C@@H](O)[C@H]3C[C@@H]12", "activation": "25.7% (active)"},
      {"smiles": "CC(C)c1ccc(NS(=O)(=O)c2cn(C)c(=O)n(C)c2=O)cc1", "activation": "13.1%"},
      {"smiles": "O=C(NCc1ccco1)c1ccc(Cn2c(=O)c3sccc3n(Cc3ccc(F)cc3)c2=O)cc1", "activation": "24.6% (active)"},
      {"smiles": "O=C(Nc1nnc(S(=O)(=O)N2CCCCCC2)s1)c1cccc(Br)c1", "activation": "31.3% (active)"},
      {"smiles": "CCC1(CC)Cc2ccccc2-c2nc(CCl)[nH]c(=O)c21", "activation": "-4.18%"},
      {"smiles": "O=C(NCCCn1ccnc1)c1cc(-c2ccccc2)on1", "activation": "204% (active)"},
      {"smiles": "COc1ccccc1N1CCN(C(=O)c2cc(-c3ccc(Br)cc3)on2)CC1", "activation": "-9.05%"},
      {"smiles": "CCCNC(=O)c1c(Cl)cnn1-c1ccc(C)cc1", "activation": "108% (active)"},
      {"smiles": "COc1ccc(C2Nc3ccccc3C(=O)N2c2ccc(Cl)cc2)cc1Cn1cc([N+](=O)[O-])cn1", "note": "(stereo not drawn)", "activation": "92.3% (active)"},
      {"smiles": "COc1cc(C#Cc2ccc3cc(CCCO)oc(=O)c3c2)cc(OC)c1", "activation": "7.14%"},
      {"smiles": "CC[C@]1(C(=O)OC)[C@H]2C(=O)N(Cc3ccccc3)C(=O)[C@H]2[C@H]2CN=C(SCc3ccccc3)N21", "activation": "15.5%"},
      {"smiles": "C=C1c2c(Cl)ccc(O)c2C(O)=C2C(=O)[C@]3(O)C(O)=C(C(N)=O)C(=O)[C@@H](N(C)C)[C@@H]3[C@@H](O)C12", "note": "(stereo partly drawn)", "activation": "18.7%"},
      {"smiles": "Cc1ccc(C2Nc3cccc4cccc(c34)N2)cc1", "activation": "24.8% (active)"},
      {"smiles": "CN(C)CCNC(=O)c1ccc(Cl)c2cc3ccccc3nc12", "activation": "-3.95%"},
      {"smiles": "CCOc1ccc(Nc2oc(Cc3ccccc3)nc2C#N)cc1", "activation": "58.9% (active)"},
      {"smiles": "CCOc1ccc(N2C(=O)CC(N(CCc3ccc(OC)c(OC)c3)C(=S)Nc3ccccc3)C2=O)cc1", "note": "(stereo not drawn)", "activation": "-9.82%"},
      {"smiles": "CCCCn1c(SCC(=O)NCCc2ccc(OC)c(OC)c2)nc2c1c(=O)n(C)c(=O)n2C", "activation": "26.9% (active)"},
      {"smiles": "CSc1nc(N)c(C#N)c(-c2ccccc2Cl)c1C#N", "activation": "25.8% (active)"},
      {"smiles": "COc1ccc(/C=C/C(=O)Nc2ccc(C34CC5CC(CC(O)(C5)C3)C4)cc2)cc1OC", "activation": "64.1% (active)"},
      {"smiles": "Cc1ccc2cc(/C=N/Nc3ccc(C(=O)O)cc3)c(Cl)nc2c1", "activation": "109% (active)"},
      {"smiles": "Cc1cc(OCc2cc(C(=O)NCc3cc(C(C)C)no3)no2)cc(C)c1Cl", "activation": "110% (active)"},
      {"smiles": "CC(C)(C)N1C(=O)[C@H]2[C@@H](c3ccc(Br)cc3)N3C(=O)N(c4cccc(Cl)c4)C(=O)[C@@]3(C)[C@H]2C1=O", "activation": "20.4%"},
      {"smiles": "COc1ccc2[nH]c(=O)c(CN(Cc3nnnn3CCc3ccccc3)CC3CCCO3)cc2c1", "note": "(stereo not drawn)", "activation": "-9.61%"},
      {"smiles": "O=C1[C@H]2[C@@H](c3ccc(Cl)cc3)N3C(=O)N(c4cccc(F)c4)C(=O)[C@@]3(Cc3ccccc3)[C@H]2C(=O)N1C1CCCCC1", "activation": "16.9%"},
      {"smiles": "Cc1ccc(-c2nc3ccccc3[nH]c2=O)cc1", "activation": "101% (active)"},
      {"smiles": "O=C(CN(c1cc(C(F)(F)F)ccc1Cl)S(=O)(=O)c1ccccc1)NCc1cccnc1", "activation": "20.5%"},
      {"smiles": "c1ccc(-c2cc(-c3ccccc3)[nH]n2)cc1", "activation": "129% (active)"},
      {"smiles": "COC(=O)[C@@]1(C)[C@H]2C(=O)N(Cc3ccccc3)C(=O)[C@H]2[C@H]2CN=C(SCC3CC3)N21", "activation": "29.2% (active)"},
      {"smiles": "COc1ccc(-c2nnc(SCC(=O)c3cccs3)o2)c(OC)c1", "activation": "88.6% (active)"},
      {"smiles": "Cc1ccc(NC(=O)c2sc3nc(N)c(C#N)cc3c2N)cc1", "activation": "61.2% (active)"},
      {"smiles": "O=[N+]([O-])c1ccc(C=Nc2ccc(Cl)cc2Cl)s1", "activation": "-6.04%"},
      {"smiles": "CC(C)(C)c1ccc(C(=O)NCc2ccco2)cc1", "activation": "102% (active)"},
      {"smiles": "Cn1c(=O)n(C)c2cc(S(=O)(=O)N3CCCc4ccccc43)ccc21", "activation": "1.6%"},
      {"smiles": "CCCCc1ccc(NC(=S)N2CCCC(CO)C2)cc1", "note": "(stereo not drawn)", "activation": "102% (active)"},
      {"smiles": "Cc1ccc(C(=O)NNc2ncnc3ccccc23)cc1", "activation": "79.1% (active)"}
    ]}
  ]
}
